PubChem BioAssay AID1159580 (chemical genetic matrix, 2015)
Values joined by “and” are separate entries in the source; they are usually repeats but may differ in a detail not shown here. Identical values can stand only once. The whole screen tested about 5,500 compounds, of which about 2,000 (36%) were called active. About 18% were inconclusive and are not listed. Rule as the data show it: active = normalized growth mostly below about 0.91 (no sharp cut-off); inconclusive = no clear call, values can overlap the other calls; inactive = mostly above about 0.92. The list shows a part of the results.

Test: chemical genetic growth profiling, strain panel (AID 1159580);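 also: tested at 20 µM; growth read once vehicle control cultures reached saturation at 30 °C; 1 = growth at the plate median or of vehicle wells; lower values mean less growth of the strain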
Settings: growth OD

Measured: normalized growth

CC(=O)[C@@]1(O)CCC2C3C=C(Cl)C4=CC(=O)[C@@H]5CC5[C@]4(C)C3CC[C@@]21C (some centres not stated)
inactive: S. cerevisiae deletion strains, locus YAL013W, strain DEP1, hits give low values 1.02 | S. cerevisiae deletion strains, locus YBR021W, strain FUR4, hits give low values 0.996 | S. cerevisiae deletion strains, locus YBR229C, strain ROT2, hits give low values 1.01 | S. cerevisiae deletion strains, locus YCL029C, strain bik1, hits give low values 1.02 | S. cerevisiae deletion strains, locus YDL035C, strain GPR1, hits give low values 1 | S. cerevisiae deletion strains, locus YDL074C, strain BRE1, hits give low values 0.991 | S. cerevisiae deletion strains, locus YDL101C, strain DUN1, hits give low values 1.01 | S. cerevisiae deletion strains, locus YDL134C, strain PPH21, hits give low values 1.01 | S. cerevisiae deletion strains, locus YDL185W, strain tfp1, hits give low values 1.01 | S. cerevisiae deletion strains, locus YDL192W, strain arf1, hits give low values 0.998 | S. cerevisiae deletion strains, locus YDR101C, strain arx1, hits give low values 1.01 | S. cerevisiae deletion strains, locus YDR150W, strain NUM1, hits give low values 1.02 | S. cerevisiae deletion strains, locus YDR162C, strain NBP2, hits give low values 1 | S. cerevisiae deletion strains, locus YDR318W, strain mcm21, hits give low values 1 | S. cerevisiae deletion strains, locus YDR388W, hits give low values 1.01 | S. cerevisiae deletion strains, locus YDR502C, strain sam2, hits give low values 1.01 | S. cerevisiae deletion strains, locus YEL061C, strain CIN8, hits give low values 1.01 | S. cerevisiae deletion strains, locus YER110C, hits give low values 1.02 | S. cerevisiae deletion strains, locus YER155C, strain BEM2, hits give low values 0.998 | S. cerevisiae deletion strains, locus YER167W, strain BCK2, hits give low values 0.988 | S. cerevisiae deletion strains, locus YGL078C, strain dbp3, hits give low values 1 | S. cerevisiae deletion strains, locus YGL086W, strain mad1, hits give low values 1.01 | S. cerevisiae deletion strains, locus YGL248W, strain PDE1, hits give low values 1 | S. cerevisiae deletion strains, locus YGR078C, strain PAC10, hits give low values 0.999 | S. cerevisiae deletion strains, locus YGR135W, strain pre9, hits give low values 1.01 | S. cerevisiae deletion strains, locus YGR229C, strain SMI1, hits give low values 1.01 | S. cerevisiae deletion strains, locus YGR252W, strain gcn5, hits give low values 0.952 | S. cerevisiae deletion strains, locus YHR030C, strain SLT2, hits give low values 1.01 and 1.03 | S. cerevisiae deletion strains, locus YHR079C, strain IRE1 (second series), hits give low values 1.02 | S. cerevisiae deletion strains, locus YHR079C, strain IRE1, hits give low values 1.05 | S. cerevisiae deletion strains, locus YHR094C, strain hxt1, hits give low values 1.01 | S. cerevisiae deletion strains, locus YHR129C, strain ARP1, hits give low values 1 | S. cerevisiae deletion strains, locus YHR200W, strain rpn10, hits give low values 1.02 | S. cerevisiae deletion strains, locus YIL066C, strain RNR3, hits give low values 1.01 | S. cerevisiae deletion strains, locus YIL073C, strain SPO22, hits give low values 1.01 | S. cerevisiae deletion strains, locus YIL125W, strain kgd1, hits give low values 1.01 | S. cerevisiae deletion strains, locus YIR030C, strain dcg1, hits give low values 1.02 | S. cerevisiae deletion strains, locus YJL095W, strain BCK1, hits give low values 1.02 and 1.03 | S. cerevisiae deletion strains, locus YJL134W, strain LCB3, hits give low values 1.01 | S. cerevisiae deletion strains, locus YJL168C, strain set2, hits give low values 1.01 | S. cerevisiae deletion strains, locus YJL187C, strain SWE1 (second series), hits give low values 1.02 | S. cerevisiae deletion strains, locus YJR043C, strain POL32, hits give low values 1 | S. cerevisiae deletion strains, locus YJR066W, strain TOR1, hits give low values 0.95 | S. cerevisiae deletion strains, locus YJR075W, strain HOC1, hits give low values 1.03 | S. cerevisiae deletion strains, locus YKL009W, strain mrt4, hits give low values 0.999 | S. cerevisiae deletion strains, locus YKL068W, hits give low values 1.01 | S. cerevisiae deletion strains, locus YKL085W, strain MDH1 (second series), hits give low values 0.999 | S. cerevisiae deletion strains, locus YKL085W, strain MDH1, hits give low values 0.999 | S. cerevisiae deletion strains, locus YKL190W, strain CNB1, hits give low values 1.01 | S. cerevisiae deletion strains, locus YKR001C, strain vps1, hits give low values 0.995 | S. cerevisiae deletion strains, locus YLR039C, strain RIC1, hits give low values 0.984 | S. cerevisiae deletion strains, locus YLR058C, strain SHM2, hits give low values 1.01 | S. cerevisiae deletion strains, locus YLR102C, strain apc9, hits give low values 1.01 | S. cerevisiae deletion strains, locus YLR113W, strain HOG1, hits give low values 0.974 | S. cerevisiae deletion strains, locus YLR262C, strain YPT6, hits give low values 1 | S. cerevisiae deletion strains, locus YLR268W, strain sec22, hits give low values 1.02 | S. cerevisiae deletion strains, locus YLR330W, strain CHS5, hits give low values 1.01 | S. cerevisiae deletion strains, locus YLR342W, strain FKS1 (second series), hits give low values 1.01 | S. cerevisiae deletion strains, locus YLR371W, strain rom2, hits give low values 1.02 | S. cerevisiae deletion strains, locus YLR418C, strain cdc73, hits give low values 0.993 | S. cerevisiae deletion strains, locus YML016C, strain PPZ1, hits give low values 1.02 | S. cerevisiae deletion strains, locus YML032C, strain rad52, hits give low values 1.02 | S. cerevisiae deletion strains, locus YML124C, strain tub3, hits give low values 1.01 | S. cerevisiae deletion strains, locus YMR078C, strain ctf18, hits give low values 1 | S. cerevisiae deletion strains, locus YMR223W, strain ubp8, hits give low values 1.01 | S. cerevisiae deletion strains, locus YMR263W, strain SAP30, hits give low values 1.02 | S. cerevisiae deletion strains, locus YMR307W, strain GAS1, hits give low values 0.943 | S. cerevisiae deletion strains, locus YNL067W, strain RPL9B, hits give low values 1.02 | S. cerevisiae deletion strains, locus YNL128W, strain TEP1, hits give low values 1.03 | S. cerevisiae deletion strains, locus YNL153C, strain GIM3, hits give low values 1.01 | S. cerevisiae deletion strains, locus YNL183C, strain NPR1, hits give low values 0.958 | S. cerevisiae deletion strains, locus YNL233W, strain BNI4, hits give low values 0.987 | S. cerevisiae deletion strains, locus YNL250W, strain rad50, hits give low values 1.01 | S. cerevisiae deletion strains, locus YNL271C, strain bni1, hits give low values 1.01 | S. cerevisiae deletion strains, locus YNL298W, strain CLA4, hits give low values 1.01 | S. cerevisiae deletion strains, locus YNL307C, strain MCK1, hits give low values 1 | S. cerevisiae deletion strains, locus YNL322C, strain KRE1, hits give low values 1.01 | S. cerevisiae deletion strains, locus YNR052C, strain pop2, hits give low values 1.01 | S. cerevisiae deletion strains, locus YOL006C, strain TOP1, hits give low values 1.02 | S. cerevisiae deletion strains, locus YOL012C, strain htz1 1.53 | S. cerevisiae deletion strains, locus YOL147C, strain pex11, hits give low values 1 | S. cerevisiae deletion strains, locus YOR061W, strain CKA2, hits give low values 1.01 | S. cerevisiae deletion strains, locus YOR069W, strain VPS5, hits give low values 1.01 | S. cerevisiae deletion strains, locus YOR136W, strain idh2, hits give low values 1 | S. cerevisiae deletion strains, locus YOR144C, strain elg1, hits give low values 1 | S. cerevisiae deletion strains, locus YOR184W, strain ser1, hits give low values 1 | S. cerevisiae deletion strains, locus YOR231W, strain MKK1, hits give low values 1.01 | S. cerevisiae deletion strains, locus YOR316C, strain cot1, hits give low values 1.01 | S. cerevisiae deletion strains, locus YPL055C, strain LGE1, hits give low values 1.01 | S. cerevisiae deletion strains, locus YPL241C, strain CIN2, hits give low values 1.01 | S. cerevisiae deletion strains, locus YPL256C, strain CLN2, hits give low values 1.04 | S. cerevisiae deletion strains, locus YPR119W, strain clb2, hits give low values 1 | S. cerevisiae deletion strains, locus YPR141C, strain kar3, hits give low values 0.998 | S. cerevisiae deletion strains, locus YPR163C, strain tif3, hits give low values 1.01 | S. cerevisiae deletion strains, locus YPR167C, strain met16, hits give low values 1.01 | S. cerevisiae deletion strains, strain wtn01, hits give low values 1.02 | S. cerevisiae strains, strain wild type, hits give low values 1
